Screens as filed in PubChem BioAssay.
TROY signal inh = inhibitors of TROY-driven NF-kB signaling, primary screen, Q293 LMP1-TROYcd cells, NF-kB luciferase, uHTS | 360,000 tested, 0.98% active | Q293 LMP1-TROYcd NF-kB luciferase reporter, 4 h | AID 1347056, 2019 | inhibition, % at 10 µM;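 active = compounds whose plate-normalised and pattern-corrected inhibition of the luciferase reporter signal at the single screening dose is 50% or more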
EWS-Fli block = EWS/Fli-driven NR0B1 reporter inhibitors, primary screen, A673 cells, NR0B1 luciferase, luminescence, MLPCN library. 350,000 tested, 0.67% active. viability-normalised. AID 651661, 2012. inhibition, % at 12.6 µM;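 active = mean inhibition of at least 50% after viability correction, with every replicate also passing that limit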;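 note: firefly luciferase signal divided by Alamar Blue viability fluorescence both relative to DMSO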
EBV LMP1 NFkB = EBV LMP1-driven NF-kappaB luciferase reporter inhibitors, primary screen, cell-based, luminescence, single point | AID 504558, 2011 | 350,000 tested, 0.69% active | inhibition, % at 12.5 µM | LMP1-induced NF-kappaB luciferase reporter cells; in the data active = inhibition above about 41%;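 note: 0% = neutral control wells and 100% = reference inhibitor control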
TWEAK Fn14 block = inhibitors of TWEAK-Fn14 signaling, primary screen, luciferase reporter cells, uHTS. TWEAK-stimulated Fn14 reporter cells, luciferase luminescence, 8 h. inhibition, % at 10 µM. 360,000 tested, 2% active. AID 1159606, 2016; in the data active = inhibition above about 50%
LGR2 inh = inhibitors of bursicon-induced LGR2 CRE-luciferase signal, primary screen, cell-based, HEK293, CRE-luciferase reporter, bursicon stimulation; Drosophila bursicon receptor LGR2 (rickets); bursicon-stimulated, 4 h; inhibition, % at 9.99 µM; 380,000 tested, 0.35% active; AID 720647, 2013;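 active = drop in luminescence signal, shown as inhibition above about 50% in the replicate tests, limit read from the data, passing the limit was not always enough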;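 note: agonist challenge used bursicon conditioned medium at about half maximal strength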
Numbers without * were called inactive; ? = inconclusive; . = no result shown. Hits are enriched below; roughly 2.6% of the tested compounds scored in any of these assays.

SMILES	TROY signal inh	EWS-Fli block	EBV LMP1 NFkB	TWEAK Fn14 block	LGR2 inh
Cc1cc(C(=O)Nc2cccc(C(=O)O)c2)oc1C	-62.8	.	66.0*	21.8	.
CCC(C)NC(=O)CC(NS(=O)(=O)c1ccc(Cl)cc1)c1ccco1 (stereo not drawn)	10.7	.	-1.1	59.3*	.
Cc1cc(C(=O)CN2CCC(C)CC2)c(C)n1-c1ccccc1F	79.6*	41.8	36.9	81.8*	.
O=C1c2ccc(Cl)cc2S(=O)(=O)c2cccc(C(=O)N3CCC(Cc4ccccc4)CC3)c21	65.4*	10.2	-0.2	-55.7	?
N#Cc1nc(NCC(F)F)nc(Nc2cc(F)cc(F)c2)n1	46.3	-11.2	-5.4	91.8*	27.0
O=C(N/N=C/c1ccc(O)cc1)Nc1cccc2nsnc12	37.0	-8.4	-10.0	62.8*	3.8
CCCC(=O)Nc1ccc2c(c1)OC[C@@H](C)N(CC1CCCC1)C[C@H](C)[C@@H](OC)CN(C)C2=O	.	6.4	.	.	-10.0
O=C(Cc1ccccn1)N1CC(=O)N2[C@H](C1)[C@@H](c1ccc(C#CC3CC3)cc1)[C@@H]2CO	.	19.3	.	.	10.0
C[C@]12CC[C@@H]3c4cc(O)c(O)cc4CC[C@H]3[C@@H]1CC[C@@H]2O	-13.0	35.3	-4.3	49.3	4.7
COCC(=O)Nc1ccc2c(c1)OC[C@@H](C)N(Cc1cccc(F)c1)C[C@@H](C)[C@H](OC)CN(C)C2=O	.	0.0	.	.	0.4
c1ccc(-n2cnc3cc(NCc4cccs4)ccc32)cc1	82.7*	.	12.4	92.8*	.
Cc1ccc(OCC(=O)c2cc(C)n(-c3cc(C)on3)c2C)c([N+](=O)[O-])n1	-18.8	-12.8	14.6	9.9	13.2
CC(C)CC#Cc1cnc2c(c1)C(=O)N([C@@H](C)CO)C[C@@H](C)[C@H](CN(C)C(=O)Nc1cccc(F)c1)O2	.	4.8	.	.	-19.6
CC(C(=O)O)c1ccc(N2Cc3ccccc3C2=O)cc1 (stereo not drawn)	8.5	50.8*	30.4	69.8*	.
C[C@@H]1CN([C@H](C)CO)C(=O)c2cc(NC(=O)C3CCCCC3)ccc2O[C@@H](C)CCCCO[C@@H]1CN(C)Cc1ccc(Cl)c(Cl)c1	.	-10.0	.	.	19.8
COc1cc(/C=C2\SC(=Nc3ccccc3OC)NC2=O)ccc1O	24.5	34.7	1.4	40.2	5.7
CCN(CC)c1ccc2nc3ccc(N)cc3[n+](-c3ccccc3)c2c1	-1.9	28.2	53.0*	11.0	58.6*
O=C(O)C[C@@H]1C[C@@H]2c3cc(NS(=O)(=O)c4ccccc4)ccc3O[C@@H]2[C@H](CO)O1	.	.	.	.	2.7
Cc1cccc(NC(=O)COc2cccc3c2CCN(C)C3=O)c1C	0.2	3.5	-7.4	7.6	-4.9
CCC(=O)NC[C@@H]1[C@H](c2ccc(-c3cccc(F)c3)cc2)[C@@H](CO)N1C(=O)CC	.	-0.1	.	.	-29.5
CCc1cnc(N2[C@H](CO)[C@H](c3ccc(C#CCC4CCCC4)cc3)[C@@H]2C#N)s1	.	-13.0	.	.	-15.9
Cc1ccc(NCc2nc3ccccc3n2C)cc1	49.2	.	-45.8	65.8*	.
COCCc1nc2ccc(C(=O)N(C)Cc3cccc(-n4nc(C)cc4C)c3)cc2o1	60.4*	-11.4	-2.1	-1.8	-12.1
O=C(C[C@@H]1CC[C@@H]2[C@H](COC[C@H](O)CN2S(=O)(=O)c2cccc(Cl)c2)O1)NCCCN1CCOCC1	.	.	.	.	4.9
CCN1CCN(c2ncnc3scc(-c4ccc(OC)cc4)c23)CC1	10.0	0.5	3.6	90.8*	-10.9
SMILES	TROY signal inh	EWS-Fli block	EBV LMP1 NFkB	TWEAK Fn14 block	LGR2 inh
O=C1C2C3C=CC(C4CC34)C2C(=O)N1/N=C/c1ccc(-c2ccc([N+](=O)[O-])cc2)o1 (stereo not drawn)	1.4	3.8	-3.1	-8.3	-10.3
CO[C@@H]1CN(C)C(=O)c2cc(NS(=O)(=O)c3ccccc3)ccc2OC[C@@H](C)N(C)C[C@@H]1C	.	-5.6	.	.	15.1
CCOC(=O)c1cccc2c1-c1ccccc1/C2=N/O	50.3*	.	24.1	86.2*	.
C[C@@H]1CCCCO[C@H](CN(C)C(=O)Cc2ccccc2)[C@H](C)CN([C@H](C)CO)C(=O)c2cc(NS(=O)(=O)c3cccs3)ccc2O1	.	-5.4	.	.	-16.5
COc1ccc(C(=O)Nc2nnc(-c3ccco3)s2)cc1	39.4	.	22.4	84.7*	81.5*
O=C(Oc1cccc(C(=S)N2CCOCC2)c1)c1ccccc1	6.2	.	-6.1	82.1*	1.2
CC[n+]1cccc(-c2nc3ccccc3s2)c1	64.1*	.	23.1	69.4*	14.6
C[C@H]1CN([C@@H](C)CO)C(=O)Cc2cc(NC(=O)c3ccncc3)ccc2O[C@@H]1CN(C)CC1CC1	.	5.1	.	.	-3.2
COc1ccccc1C(=O)NCc1ccc(-c2nc3ccccc3s2)cc1	45.1	9.1	19.2	75.8*	-6.3
C[C@@H]1CN([C@@H](C)CO)S(=O)(=O)c2ccc(-c3ccccc3)cc2O[C@H]1CN(C)Cc1cccnc1	.	66.8*	.	.	0.5
O=C1CCC(C(=O)N2CCCCCC2)CN1CCc1ccc(Cl)cc1 (stereo not drawn)	-41.3	.	68.8*	6.1	14.9
CC(C)(C)OC(=O)NCc1ccc(NC(=O)c2nc[nH]c2C(=O)NCCCNC(=O)c2[nH]cnc2C(=O)Nc2ccc(CNC(=O)OC(C)(C)C)cc2)cc1	18.6	.	25.6	73.4*	.
Cc1ccc(S(=O)(=O)Nc2ccc3c(c2)CC(=O)N([C@@H](C)CO)C[C@H](C)[C@H](CN(C)Cc2ccc(Cl)c(Cl)c2)O3)cc1	.	69.4*	.	.	30.1
Cc1cc(O)c(C2=Nc3ccccc3SC(c3ccc(Cl)cc3)C2)c(=O)o1 (stereo not drawn)	75.0*	.	9.8	76.6*	37.0
O=c1nc(N/N=C/C=C/c2ccccc2)cn[nH]1	41.2	21.7	47.5*	70.0*	66.6*
O=C(Nc1ccccc1)c1cn2ccccc2n1	44.6	30.2	42.2*	89.5*	?
CC1CCN(Cc2c(C(=O)N/N=C/c3cc(Br)ccc3O)nnn2-c2nonc2N)CC1	1.8	29.4	49.1*	-9.9	34.5
O=C(Nc1nc2cc3c(cc2s1)OCO3)c1ccco1	56.4*	63.8*	57.8*	89.7*	70.9*
Cc1noc(C)c1S(=O)(=O)Nc1ccc2c(c1)C(=O)N([C@H](C)CO)C[C@H](C)[C@H](CN(C)C(=O)Nc1ccccc1)OCCCC[C@@H](C)O2	.	-17.8	.	.	7.1
